# PV pol inh = poliovirus RdRp elongation inhibitors, primary screen, biochemical, fluorescence polarization, total intensity. Genome polyprotein (Poliovirus type 1 (strain Mahoney)), P03300. poliovirus polymerase elongation; hits give low values. hit rate 0.66% among 150,000. % elongation, % (compound at 16.7 µg/mL); in the data active = % elongation below about 90%
# Mtb MenB inh = M. tuberculosis MenB inhibitors, primary screen, biochemical, absorbance. hit rate 0.43% among 100,000. AID 540299, 2011. inhibition, % (no concentration beside the values). MenB enzyme assay, absorbance read-out. 1,4-dihydroxy-2-naphthoyl-CoA synthase (Mycobacterium tuberculosis (strain ATCC 25618 / …; in the data active = inhibition above about 21%, passing the limit was not always enough
# AID504770 = growth inhibition of E. coli YBA685, primary screen, V. cholerae RctB inhibitors. AID 504770, 2011. E. coli YBA685 rctB-dependent plasmid, OD600 growth, 3 h; hits give low values. hit rate 0.27% among 130,000. z-score (no concentration beside the values); in the data active = z-score below about -2, passing the limit was not always enough
# Mtb MbtI inh = MbtI salicylate synthase inhibitors, primary screen, biochemical, fluorescence intensity. inhibition, % (no concentration beside the values). P9WFX0. purified MbtI enzyme, fluorescence intensity read-out. hit rate 0.89% among 100,000; in the data active = inhibition mostly above about 56%, no sharp cut-off; inactive = mostly below about 77%
# A number is an active result; - = inactive; . = no result given. Only some compounds are listed: those with a hit (about 1.4% of all), similar ones and a draw of the others.
SMILES,PV pol inh,Mtb MenB inh,AID504770,Mtb MbtI inh
CCn1c(C(C)Oc2ccc(Cl)cc2)n[nH]c1=S (stereo not drawn),-,-,-,89
C=C1c2cccc(O)c2C(O)=C2C(=O)C3(O)C(O)=C(C(N)=O)C(=O)C(N(C)C)C3C(O)C12 (stereo not drawn),-,-,-6.9,-
O=c1ccc2cc3c([nH]c4ccc(Br)cc43)oc-2c1O,-,-,-,97
COc1ccc([C@H]2[C@@H](C(=O)O)c3ccccc3C(=O)N2Cc2ccc3c(c2)OCO3)cc1,38,-,-,-
Cn1ncc2c(=O)n(CC(=O)Nc3cccnc3Cl)cnc21,-,-,-,-
CN1C(=O)C(C)(C)c2cc(S(=O)(=O)NC3CCCCCC3)ccc21,-,-,-,-
O=C(CCCn1sc2ccccc2c1=O)Nc1ccccc1F,-,-,-,-

# High-throughput results: PubChem, ICCB-Longwood Screening Facility, Harvard Medical School
